# Assay outcomes from PubChem BioAssay.
# This is a sample that favours compounds with a hit; in the whole collection about 8.9% have one here.
# ALDH1A1 inh – qHTS Assay for Inhibitors of Aldehyde Dehydrogenase 1 (ALDH1A1); AID 1030, 2008; Purified ALDH1A1, NADH fluorescence, propionaldehyde substrate; actives 7.3% (n = 220,000); Potency, µM (highest dose often 75.3 µM), hits mostly inhibitors; active = well fitted inhibition curve with a large enough effect, not every such curve was filed as active; inconclusive = small, poorly fitted or top-dose-only effect, or another doubt; inactive = no such curve, though single readings can be large or run the other way
# IMPase cell inh – qHTS Assay for Identifying the Cell-Membrane Permeable IMPase Inhibitors. CHO-M1 cells, IP1 accumulation, HTRF TR-FRET ratio. inhibition (IP1 accumulation), % at 46.1 µM. 120,000 tested, under 10 active. AID 901, 2007; active = well fitted curve in the direction sought with a large enough effect in the signal ratio, not every such curve was filed as active; inconclusive = small, poorly fitted or top-dose-only effect, or a change in a side signal; inactive = no such curve, though single readings can be large or run the other way; the % refers to the signal ratio;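 note: cells stimulated with carbachol in lithium chloride buffer; higher means more IMPase inhibition seen as more IP1 and lower FRET ratio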
# Target sequence (P97697 whole entry, looked up): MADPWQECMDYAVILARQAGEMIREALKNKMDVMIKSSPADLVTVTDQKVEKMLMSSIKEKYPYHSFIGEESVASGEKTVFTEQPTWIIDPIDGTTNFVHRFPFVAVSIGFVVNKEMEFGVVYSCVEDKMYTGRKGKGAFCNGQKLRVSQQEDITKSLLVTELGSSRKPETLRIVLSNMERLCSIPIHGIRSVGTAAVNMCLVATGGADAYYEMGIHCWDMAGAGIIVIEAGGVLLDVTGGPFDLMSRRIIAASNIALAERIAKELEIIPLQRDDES
#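 CHO-M1, 2000 cells/well, cultured 16–30 h; cpd up to 46 uM; carbachol (50 uM solution, stimulation buffer w/ 50 mM LiCl, pH 7.4), 30 min 37C; IP-One TR-FRET, 10 min RT; Ex 320/Em 665, 620; Hill-fit AC50.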
# NPSR antagonist – qHTS Assay for Antagonists of the Neuropeptide S Receptor: cAMP Signal Transduction. Potency, µM (series often up to 38.3 µM), hits mostly inhibitors. actives 1% (n = 220,000). AID 1461, 2008. CHO-NPSR cells, cAMP TR-FRET, antagonist mode; note: nearly all actives have a fitted effect of over 50% in size
# Target sequence (Q6W5P4 whole entry, looked up): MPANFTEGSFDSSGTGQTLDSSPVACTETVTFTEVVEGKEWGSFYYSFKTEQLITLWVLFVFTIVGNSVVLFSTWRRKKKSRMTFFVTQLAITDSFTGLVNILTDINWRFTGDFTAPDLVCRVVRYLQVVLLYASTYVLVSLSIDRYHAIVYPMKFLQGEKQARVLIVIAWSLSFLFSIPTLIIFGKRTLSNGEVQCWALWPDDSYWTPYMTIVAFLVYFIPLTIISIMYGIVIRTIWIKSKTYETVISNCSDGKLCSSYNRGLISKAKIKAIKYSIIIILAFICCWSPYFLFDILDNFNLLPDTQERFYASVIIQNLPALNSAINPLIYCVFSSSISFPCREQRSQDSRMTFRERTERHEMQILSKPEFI
# ALOX12 inhib – qHTS Assay for Inhibitors of 12-hLO (12-human lipoxygenase); Potency, µM (series often up to 57.1 µM), most hits filed as inhibitors; Polyunsaturated fatty acid lipoxygenase ALOX12 (Homo sapiens), P18054; purified 12-hLO, xylenol orange hydroperoxide absorbance; actives 0.12% (n = 150,000); note: nearly all actives have a fitted effect of over 55% in size
#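 Hydroperoxide formation by human 12-lipoxygenase from 40 uM arachidonic acid was followed colorimetrically via ferric-xylenol orange complex, using the 573/405 nm absorbance ratio. Enzyme concentration was 150 nM, with 30 min reaction at room temperature.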
# HPGD inh – qHTS Assay for Inhibitors of HPGD (15-Hydroxyprostaglandin Dehydrogenase); 15-hydroxyprostaglandin dehydrogenase [NAD(+)] (Homo sapiens), P15428; purified HPGD, NADH fluorescence kinetic, PGE2 substrate; Potency, µM, hits mostly inhibitors; actives 4.3% (n = 150,000); AID 894, 2007; active = well fitted inhibition curve with a large enough effect, not every such curve was filed as active; inconclusive = small, poorly fitted or top-dose-only effect, or another doubt; inactive = no such curve, though single readings can be large or run the other way
#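 NADH formation kinetics: reaction with 30 uM PGE2 and 1 mM NAD+ (final), 20 nM enzyme, Tris-HCl pH 8 with Tween 20, after 15 min compound preincubation at room temperature. Fluorescence change, last versus first of five reads.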
# IMPase Li inh – qHTS Assay for Identifying the Cell-Membrane Permeable IMPase Inhibitors: Potentiation with Lithium; actives 0.35% (n = 210,000); Potency, µM (titrated, usually from 59.4 µM), usual class: inhibitors; AID 1457, 2008; CHO-M1 cells, IP1 TR-FRET (IP-One), carbachol + lithium;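 note: IP1 builds up when IMPase is blocked and the TR-FRET signal falls; nearly all actives have a fitted effect of over 50% in size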
#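 Readout is a homogeneous TR-FRET IP1 immunoassay (Ex 320, Em 665 and 620), where raised cytosolic IP1 lowers signal. Cells were CHO-M1 treated 30 min at 37C with test compounds plus a little lithium; AC50 values came from Hill-equation fitting.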
# Numbers stand for hits; - = inactive; ? = inconclusive; . = no result shown; [ ] = remark or other dose. Unless noted, calls come from the whole dose curve; as a rule, active = well fitted curve in the direction sought with a large enough effect; inconclusive = small, poorly fitted or top-dose-only effect, or another doubt; inactive = no such curve, though single readings can be large; an effect the other way counts as inactive or inconclusive.
SMILES,ALDH1A1 inh,IMPase cell inh,NPSR antagonist,ALOX12 inhib,HPGD inh,IMPase Li inh
CCCCn1nnnc1SCC(=O)Nc1sc2c(c1C#N)CCCC2,28µM,-,-,-,-,-
Clc1ccccc1-c1nn2c(COc3ccccc3)nnc2s1,20µM,-,-,-,28.2µM,-
COc1ccccc1C(CC(=O)N1CCCC1)c1ccc2c(c1)OCO2 (configuration not stated),-,.,-,.,.,-
Cc1ccc(NC(=O)Cn2cccc2)c(C)c1,-,-,-,-,2.2µM,-
CC1(c2ccccc2)NC(=O)N(CC(=O)NC(=O)NC2CCCC2)C1=O (configuration not stated),12.6µM,-,-,-,-,-
COc1ccc(S(=O)(=O)NC2CC(C)(C)NC(C)(C)C2)c(C)c1C,-,-,-,-,-,-
O=C(CCS(=O)(=O)c1cccc2nsnc12)N1CC(=O)N(CCc2ccccc2)C(=O)C1,22µM,-,-,-,-,-
Cc1c(Cl)cccc1NC(=S)Nn1cnnc1,13µM,.,-,.,.,-
O=C(Nc1nc(=S)ss1)c1ccc(Cl)cc1Cl,6.3µM,-,-,-,22µM,-
CCOc1cc(/C=N\NC(=O)Cn2nc([N+](=O)[O-])cc2C)ccc1OCc1cccc2ccccc12,-,-,-,-,-,-
CC(=Nc1ccccc1)C1=C(O)CC(C)(C)CC1=O,-,.,-,.,.,-
COc1ccc(S(=O)(=O)Nc2ccc(Oc3ncccn3)c(Cl)c2)cc1,-,-,-,-,14.1µM,-
COc1cc(C(=O)NC(=S)Nc2cccc(-c3cc4ccccc4oc3=O)c2)cc(OC)c1OC,14µM,-,-,?,-,-
CCOC(=O)c1c(NC(=O)c2cc(-c3ccc(Cl)s3)nc3ccccc23)sc(C(N)=O)c1C,-,-,-,-,-,-
N#CCCN(C(=O)COc1ccc(F)cc1Br)c1ccccc1F,18µM,.,-,.,.,-
CCc1ccc(NC(=S)N(Cc2cccnc2)Cc2ccco2)cc1,-,.,-,.,.,-
O=C(Nc1ccccc1OC(F)F)c1cc2c(s1)CCC2,?,-,-,-,-,-
O=C(NCc1ccccc1)C1=C[C@@H](C2CC2)C[C@@H](OCc2ccc(CO)cc2)O1,11µM,.,-,.,.,-
CCCCCc1cc(O)c2c(C)cc(=O)oc2c1,1.8µM,-,-,-,-,?
CCOc1ccc(NCC(=O)Nc2ccc(C)cc2C)cc1,1.8µM,-,-,-,-,-
COc1ccc(NC(=O)CSc2ccc3nnc(-c4cccnc4)n3n2)c(OC)c1,40µM,.,-,.,.,?
O=Cc1ccccc1OCCOc1ccccc1C=O,20µM,-,-,-,?,-
COc1ccc(C/C(C)=N/NC(=O)c2ccc(Cl)cc2)cc1,7.08µM,.,-,.,.,-
Cc1ccnc(N2C(=O)c3cccc4c([N+](=O)[O-])ccc(c34)C2=O)c1,-,-,10µM,-,-,-
CC(C(=O)OCC(=O)Nc1cccc(S(=O)(=O)N2CCOCC2)c1)N1C(=O)c2ccccc2C1=O (configuration not stated),25µM,.,-,.,.,-
SMILES,ALDH1A1 inh,IMPase cell inh,NPSR antagonist,ALOX12 inhib,HPGD inh,IMPase Li inh
COC(=O)/C=C/c1cc(O)ccc1O,28µM,.,.,.,.,-
Cn1cc(C=C2C(=O)OC3(CCCCC3)OC2=O)c2ccccc21,.,.,-,.,.,.
O=c1cc(N2CCCC2)c(-c2ccccc2)n[nH]1,-,.,-,.,.,-
Clc1ccc(-c2nnc3n2CCCCC3)cc1,-,-,-,-,15.8µM,-
COc1ccc(NC(=S)NC(NC(C)=O)C(Cl)(Cl)Cl)c([N+](=O)[O-])c1 (configuration not stated),?,-,-,-,-,-
O=C(O)c1ccc2c(c1)C(=O)N(c1ccccc1-c1ccccc1)C2=O,?,.,-,.,.,-
Nc1nc(Nc2ccccc2)nc(N2CCOCC2)c1[N+](=O)[O-],13µM,.,-,-,-,-
CC(C)(O)C#Cc1ccc(CN2CCN(Cc3ccccc3)C(CCO)C2)cc1 (configuration not stated),?,.,-,.,.,-
Cc1cccc(N2CCN(CCCNC(=O)c3nnc(Cc4c(F)cccc4Cl)o3)CC2C)c1 (configuration not stated),.,-,.,.,.,.
O=C(O)c1cc(Cl)c(Cl)cc1C(=O)N1CCCC1,-,-,-,-,-,-
COC(=O)c1ccc(-n2nnnc2SCC(=O)N2CCCCC2)cc1,-,-,-,-,-,-
O=C(NCc1ccccn1)C1CCN(Cc2cccc(OCc3ccccc3)c2)CC1,-,.,-,-,-,-
NNc1ccc2c(C(F)(F)F)cc(C(F)(F)F)nc2n1,?,.,-,.,.,-
CCC(=O)Nc1cc(-c2nn(C)c(=O)c3ccccc23)ccc1N1CCOCC1,?,-,-,-,-,-
Cc1ccccc1C(=O)NC(=S)NCC(=O)c1ccccc1,-,-,-,-,?,-
COC(=O)c1sc2ccccc2c1N,?,-,-,-,?,-
Cc1noc(/C=C/N(C)C)c1S(=O)(=O)N1CCCC(C(=O)NC(C)c2ccccc2)C1 (configuration not stated),7.51µM,-,-,-,31.6µM,-
Cc1cc(OCC(=O)N2CCCC2)ccc1Cl,-,-,-,-,-,-
COC(=O)C1SCC2C(=O)N(Cc3ccccc3)CC(=O)N21 (configuration not stated),-,.,-,.,.,-
COc1ccc(C(=O)N2CCC3(CC2)CN(c2cccc(-c4ccccc4)c2)C3)cc1,?,.,.,-,?,-
Cc1nn2c(CN(C(=O)COc3ccccc3)c3ccccc3)nnc2c2ccccc12,11µM,.,-,-,-,-
CC1C(c2ccccc2)N(C)C(c2ccccc2)CC1(O)c1ccccc1 (configuration not stated),-,-,?,-,-,-
O=C(CSc1nnc(-c2cccs2)o1)N1CCCc2ccccc21,?,-,-,-,-,-
COc1ccc(C(=O)c2sc(Nc3ccccc3)c(C(=O)Nc3ccc(OC)c(OC)c3)c2N)cc1,18µM,-,-,-,-,-
Cc1cccc(C)c1NS(=O)(=O)c1ccc2c(c1)C(=O)c1ccccc1C2=O,-,.,-,-,-,-
SMILES,ALDH1A1 inh,IMPase cell inh,NPSR antagonist,ALOX12 inhib,HPGD inh,IMPase Li inh
CC(=NCc1cccc(Cl)c1)c1nc(-c2ccco2)oc1O,17.8µM,.,-,-,-,-
Cc1cc(-c2nnc(CCC(=O)N3CCN(Cc4cccc(F)c4)CC3)o2)c(C)o1,28µM,.,-,.,.,-
N#C/C(=C\c1ccc(N2CCOCC2)o1)c1ccccc1,11.2µM,-,?,-,?,-
Cc1ccccc1-c1nsc(SCC(=O)NCc2ccc3c(c2)OCO3)n1,22µM,-,-,-,-,-
CCOCCSc1nc2c(c(=O)[nH]c(=O)n2C)n1CCCc1ccccc1,-,-,-,-,-,-
Cc1ccc(S(=O)(=O)CCC(=O)OCc2ccc(S(=O)(=O)C(C)C)cc2)cc1,2.5µM,.,-,.,.,-
